An excerpt weighted towards active compounds, which were near 3.5% of everything screened.
BoNT-F LC inh: inhibitors of Botulinum neurotoxin F light chain protease; inhibition, % at 10 µM; Multiplex microsphere protease cleavage assay, flow cytometry; 360,000 tested, 0.22% active; in the data active = inhibition above about 35%, passing the limit was not always enough; inconclusive = no clear call, values can overlap the other calls; also: plate controls were buffer without enzyme for full effect and enzyme alone for no effect
BoNT-A LC inh2: blocks Botulinum neurotoxin A light chain protease | multiplex microsphere protease substrate cleavage, flow cytometry | inhibition, % at 10 µM | 360,000 tested, 0.17% active; also: plate controls were buffer without enzyme for full effect and enzyme alone for no effect
Anthrax LF prot: anthrax lethal factor protease inhibition; P15917; 360,000 tested, 0.12% active; inhibition, % at 10 µM; multiplex microsphere protease cleavage assay, LF; AID 588501; also: plate controls were buffer without enzyme for full effect and enzyme alone for no effect
Target sequence (P15917 whole entry, looked up): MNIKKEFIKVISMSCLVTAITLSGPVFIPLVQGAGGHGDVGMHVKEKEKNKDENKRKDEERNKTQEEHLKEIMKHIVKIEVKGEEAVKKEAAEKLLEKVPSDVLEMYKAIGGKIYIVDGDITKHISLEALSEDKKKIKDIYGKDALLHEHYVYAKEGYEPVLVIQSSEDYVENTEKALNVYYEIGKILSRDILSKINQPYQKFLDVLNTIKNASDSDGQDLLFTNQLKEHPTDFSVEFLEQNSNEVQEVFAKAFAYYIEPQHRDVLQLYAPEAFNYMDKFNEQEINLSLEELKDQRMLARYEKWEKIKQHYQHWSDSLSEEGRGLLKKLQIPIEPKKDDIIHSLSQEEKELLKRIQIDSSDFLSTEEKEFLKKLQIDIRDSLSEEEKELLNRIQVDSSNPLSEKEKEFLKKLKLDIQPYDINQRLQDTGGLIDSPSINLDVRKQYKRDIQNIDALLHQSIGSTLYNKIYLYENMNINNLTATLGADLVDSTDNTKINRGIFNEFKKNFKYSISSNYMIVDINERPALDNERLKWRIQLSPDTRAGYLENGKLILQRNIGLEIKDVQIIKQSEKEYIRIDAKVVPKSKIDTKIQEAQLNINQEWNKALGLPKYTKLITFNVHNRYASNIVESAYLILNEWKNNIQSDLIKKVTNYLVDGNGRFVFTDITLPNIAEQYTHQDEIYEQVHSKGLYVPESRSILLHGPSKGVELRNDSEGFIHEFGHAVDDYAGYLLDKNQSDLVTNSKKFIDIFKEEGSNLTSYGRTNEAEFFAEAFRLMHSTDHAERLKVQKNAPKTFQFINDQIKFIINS
SARS 3CLpro inh: SARS-CoV 3CLpro protease inhibition | recombinant SARS-CoV 3CLpro, quenched FRET peptide cleavage | inhibition, % at 6 µM | 290,000 tested, 0.14% active | AID 1706; in the data active = inhibition above about 12%
Bead autofluor: flagged as autofluorescent in microsphere protease counterscreen; 360,000 tested, 3.1% active; fluorescence intensity (concentration not given with the values); AID 624483; compound autofluorescence counterscreen, microsphere flow cytometry; stronger effect = higher value; in the data active = fluorescence intensity above about 16000; inconclusive = no clear call, values can overlap the other calls
Numbers without * were called inactive; ? = inconclusive; . = no result given. Rule as the data show it, unless noted: active = inhibition above about 30%; inconclusive = no clear call, values can overlap the other calls; inactive = below that.

SMILES | BoNT-F LC inh | BoNT-A LC inh2 | Anthrax LF prot | SARS 3CLpro inh | Bead autofluor
CCOC(=O)c1c(C)c(C(=O)Nc2ccc3c(c2)OCCO3)c(C)n1C | -11.8 | ? | 0.6 | 0.2 | 23007*
CC(C)Cn1nc(NC(=O)c2ccco2)c2cc3ccccc3nc21 | -2.2 | 0.1 | 4.1 | 0.6 | 5321
CCC(NC(=O)NCc1ccc2c(c1)OCO2)(C(F)(F)F)C(F)(F)F | 17.9 | ? | 0.9 | 2.5 | 16887*
Cc1ccc(N(Cc2ccccc2)C(=O)c2ccc(S(=O)(=O)N3CCOCC3)cc2)cc1 | -176.7 | -120.8 | -23.7 | . | 27784*
COc1ccccc1C(=O)Nc1ccc2oc(-c3ccc(F)cc3)nc2c1 | -1.1 | -1.9 | -0.2 | -2.1 | 17405*
O=C(O)C1C2CCCCC2=C2CCCCC2C1C(=O)O (configuration not stated) | 2.7 | ? | -0.1 | -2.7 | 18813*
CC(C)c1[nH]nc2c1C(c1cccnc1)C(C#N)=C(N)O2 (configuration not stated) | -0.7 | -1.3 | -0.3 | 1.6 | 19924*
COC(=O)c1[nH]c2ccc(C)cc2c1NC(=O)CCN1CCN(Cc2ccc3c(c2)OCO3)CC1 | -0.2 | 0.1 | -4.3 | -8.1 | 22086*
COc1ccc2[nH]c(=O)c(CN(C(=O)c3cccnc3)c3ccc(C)cc3C)cc2c1 | -3.4 | 0.2 | 2.5 | 1.0 | 4386
Clc1ccc(Cn2c(-c3cccnc3Cl)nc3ccccc32)c(Cl)c1 | 1.5 | ? | -1.1 | 8.7 | 21985*
O=C(NCc1cccnc1)/C(=C/c1ccc(-c2cccc(C(F)(F)F)c2)o1)NC(=O)c1ccccc1 | -9.0 | ? | -2.1 | -1.1 | 22544*
CC(C)(C)C(=O)N(Cc1ccc(Cl)cc1)c1cnccn1 | 2.8 | -0.5 | -4.9 | -2.0 | 3061
Cc1cccc(NC(=O)CSc2ncnc3sc(C)c(C)c23)n1 | 0.2 | 2.0 | -4.1 | 0.4 | 5416
COc1cccc(-n2nnc3c(=O)n(Cc4ccc(Br)cc4)cnc32)c1 | -6.0 | -4.6 | -3.6 | 2.8 | 21527*
CC1SC(c2ccc(Cl)cc2Cl)NC1=O (configuration not stated) | 5.1 | -1.1 | -3.0 | -0.5 | 4826
O=C(Nc1ccc(C(=O)N2CCN(c3ccccc3F)CC2)cc1)C1=CSCCO1 | 3.1 | 0.1 | 0.9 | 2.8 | 5376
CCOC(=O)NC1(NCC(C)C)Oc2ccccc2O1 | -0.4 | -0.3 | -6.2 | -1.7 | 16411*
Cc1cc(N2CCOCC2)nc2ccc(NC(=O)CCC(=O)N3CCN(c4cccc(C(F)(F)F)c4)CC3)cc12 | 3.9 | 1.3 | 0.1 | 5.4 | 3155
COc1cccc(OC)c1-c1nn2c(-c3ccco3)nnc2s1 | -5.3 | -4.3 | -0.4 | -1.6 | 20967*
CCCn1c(=O)c(C(=O)c2ccccc2)nc2ccccc21 | 5.8 | 3.4 | 1.6 | -0.2 | 15413
O=C(NCc1ccc(F)cc1)c1cccc2c1C(=O)c1ccc(N3CCC(N4CCCCC4)CC3)cc1S2(=O)=O | -2.2 | 4.3 | 13.9 | . | 5563
O=C(NCCc1ccccc1)c1ncn[nH]1 | -0.3 | ? | 1.5 | 0.1 | 20498*
CCC1(CC)C(=O)NC(=O)NC1=NCCc1c[nH]c2ccccc12 | -1.0 | -2.2 | -0.5 | -1.8 | 21453*
Cc1cccc(C)c1NC(=O)COC(=O)c1ccccc1Nc1ccccc1 | -3.0 | 0.4 | -1.7 | 3.2 | 2446
O=C(O)/C=C/C(=O)NCc1cn(-c2ccccc2)nc1-c1cccc(Br)c1 | -5.3 | -1.4 | -2.0 | 2.1 | 3478
SMILES | BoNT-F LC inh | BoNT-A LC inh2 | Anthrax LF prot | SARS 3CLpro inh | Bead autofluor
Cc1ccc(NC(=O)Nc2cccnc2)cc1Cl | 8.0 | -4.1 | -8.1 | 21.3* | 3209
CCCC(=O)Nc1cc(-c2nn(C)c(=O)c3ccccc23)ccc1N1CCCCC1 | -1.3 | -2.1 | -2.8 | 0.7 | 16901*
O=C(O)C1NCCc2ccccc21 (configuration not stated) | 2.9 | -0.6 | -3.1 | -5.6 | 10298
CC(C(=O)NC1CCCC1)N(C(=O)Cn1nnc(-c2ccc(F)cc2)n1)c1ccccc1F (configuration not stated) | 5.0 | 0.6 | -2.9 | 7.8 | 4115
COC(=O)c1c(C)n(Cc2ccco2)c2ccc(O)cc12 | -9.1 | -7.6 | -1.9 | -0.2 | 24915*
O=C(COc1ccccc1Cl)Nc1ccc(NC(=O)c2ccco2)cc1 | 4.2 | 1.1 | 0.3 | -3.5 | 5828
O=C(N/N=C/c1ccc(OC(=O)c2ccccc2)cc1)c1cccc(O)c1 | 4.6 | -0.6 | 2.1 | -1.8 | 3678
O=C(c1ccc(NS(=O)(=O)c2cccc([N+](=O)[O-])c2)cc1)N1CCN(C(=O)c2ccco2)CC1 | 4.0 | 0.8 | 12.6 | . | 3504
CCCCCCOc1ccc(C(=O)O)cc1 | -0.4 | 0.0 | 1.1 | 4.9 | 4376
CCOC(=O)c1c(C)[nH]c(C(=O)COC(=O)C(C)N2C(=O)C3CCCCC3C2=O)c1C (configuration not stated) | -8.7 | -7.8 | -3.1 | 3.0 | 24956*
CC(C)OC(=O)CSc1nnc(-c2ccc(Cl)cc2)n1N | -6.8 | -5.0 | 2.0 | 1.6 | 21439*
COc1cccc(/C=C2/SC(=S)N(CC(=O)NNC(=O)c3ccccc3O)C2=O)c1 | 10.2 | 4.2 | 13.1 | 1.2 | 3422
CCOc1ccccc1-c1noc(CCC(=O)NC2CCCCC2)n1 | -6.6 | -4.7 | 0.0 | -1.6 | 6906
Nc1nc(CSc2ncn(-c3ccccc3)n2)cs1 | 4.8 | 3.6 | 0.9 | -0.1 | 22447*
CCOC(=O)C1=C(C)NC(=O)NC1c1ccco1 (configuration not stated) | 2.1 | -0.6 | -0.2 | -3.7 | 23226*
Cc1nc(N2CCN(c3ccccc3)CC2)nc2c1C(=O)CC(C)C2 (configuration not stated) | 0.6 | 1.2 | -1.6 | -6.1 | 21996*
CCOC(=O)c1c(C)c(C(=O)NCc2ccco2)c(C)n1CC | 1.7 | 1.1 | -1.8 | 0.2 | 2155
COc1cccc(-c2cc(C(=O)N3CCCc4ccccc43)no2)c1 | 31.3 | 24.6 | -22.7 | 2.4 | 12935
Cc1ccc(C(=O)NCCc2ccccn2)cc1S(=O)(=O)N1CCOCC1 | . | . | . | 0.2 | .
CCN(CC)CCNC(=O)NC1CCCCC1 | -3.6 | ? | 0.3 | -7.7 | 22854*
Cc1ccc(-c2[nH]nc3c2C(c2ccc(OC(=O)N4CCOCC4)cc2)C(C#N)=C(N)O3)cc1 (configuration not stated) | -2.5 | ? | -4.9 | -3.2 | 16622*
CC(OC(=O)CNC(=O)C12CC3CC(CC(C3)C1)C2)C(=O)Nc1ncc(Cl)cc1Cl (configuration not stated) | 4.5 | 2.8 | 0.4 | 2.4 | 18610*
Cn1c(=O)c2c(ncn2CCCc2ccccc2)n(C)c1=O | 4.1 | 3.3 | -12.7 | 1.9 | 20359*
CC1(C)C2CCC1(CS(=O)(=O)NCc1ccc(C(=O)O)cc1)C(=O)C2 (configuration not stated) | 0.9 | 0.3 | 1.8 | 1.8 | 3360
O=C(c1ccc(S(=O)(=O)N2CCOCC2)cc1)N1CCN(c2cccc(Cl)c2)CC1 | -4.4 | -3.0 | -5.4 | -4.0 | 24247*
Cn1nnnc1SCCNCc1ccccc1F | -5.5 | -2.0 | -1.1 | 1.1 | 22828*
N#Cc1nnn(Cc2ccccc2)c1N | -5.2 | -1.0 | -0.5 | 3.3 | 5589
COc1cc(C)c(S(=O)(=O)N2CCN=C2c2ccccc2)cc1C | 3.1 | 0.6 | -0.6 | 3.5 | 2399
O=C(O)c1ccc(Cl)c(S(=O)(=O)NCc2cccnc2)c1 | -0.1 | -0.8 | -2.5 | 5.0 | 3280
Cc1ccc(-c2ccc(CCC(=O)O)n2-c2cccc(O)c2)cc1 | -1.1 | -0.1 | -0.7 | 2.1 | 19713*
